Hits are enriched below; roughly 1.1% of the tested compounds scored in any of these assays.
HTR5A ag ctr = counter-screen for OPRM1-OPRD1 agonists: human HTR5A agonism. hit rate 0.61% among 340,000. HTR5A agonist assay, luminescence, cell-based. activation, % at 9.3 µM. AID 504692; in the data active means activation mostly above about 9.5%, no sharp cut-off; inactive means mostly below about 7.6%;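 further: 0% = cells with vehicle only and 100% = reference agonist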
Target sequence (P47898 whole entry, looked up): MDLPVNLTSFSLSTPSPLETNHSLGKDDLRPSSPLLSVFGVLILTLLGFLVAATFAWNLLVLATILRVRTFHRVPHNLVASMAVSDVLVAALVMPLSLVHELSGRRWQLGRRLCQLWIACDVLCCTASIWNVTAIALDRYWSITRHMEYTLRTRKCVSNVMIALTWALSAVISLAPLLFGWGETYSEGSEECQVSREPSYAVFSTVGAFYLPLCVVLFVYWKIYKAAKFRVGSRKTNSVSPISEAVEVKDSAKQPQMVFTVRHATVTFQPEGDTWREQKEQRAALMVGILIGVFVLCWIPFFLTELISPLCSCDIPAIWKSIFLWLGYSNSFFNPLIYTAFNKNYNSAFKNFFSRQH
OPRM1-OPRD1 inv = mu-delta opioid heterodimer inverse agonism. inhibition, % at 9.3 µM. P35372+P41143. hit rate 0.21% among 340,000. cell-based MOR-DOR heterodimer luminescence; in the data active means inhibition above about 22%, passing the limit was not always enough;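 further: 0% = cells with DMSO and 100% = wells without cells with DMSO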
HTR5A inv ag = HTR5A inverse agonism, opioid heterodimer counter-screen | P47898 | HTR5A cell line, luminescence | inhibition, % at 9.3 µM | hit rate 0.083% among 340,000 | AID 504634; in the data active means inhibition mostly above about 23%, no sharp cut-off; inactive means mostly below about 18%;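 further: 0% = cells with DMSO and 100% = no-cell wells with DMSO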
MOR-DOR ag = OPRM1-OPRD1 heterodimerization agonism | hit rate 0.3% among 340,000 | activation, % at 9.3 µM | cells, luminescence | P35372+P41143;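 further: 0% = vehicle-treated cells and 100% = reference agonist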
MOR-DOR ag conf = confirmation of human OPRM1-OPRD1 heterodimerization agonists. shares compounds with MOR-DOR ag. cells, MOR-DOR heterodimerization, luminescence complementation. activation, % at 9.3 µM. hit rate 45% among 830. AID 504904;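 further: 0% = vehicle-treated cells and 100% = reference agonist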
HTR5A ag ctr2 = HTR5A agonism, opioid heterodimer counter-screen; activation, % at 9.3 µM; shares compounds with MOR-DOR ag; HTR5A agonist counterscreen, cell luminescence; AID 504905; hit rate 8% among 830; in the data active means activation above about 17%;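 further: 0% = vehicle-treated cells and 100% = reference agonist response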
MOR-DOR inv conf = OPRM1-OPRD1 heterodimer inverse agonism, confirmation; hit rate 20% among 580; cells expressing OPRM1/OPRD1 heterodimer, luminescence; shares compounds with OPRM1-OPRD1 inv; inhibition, % at 9.3 µM; in the data active means inhibition above about 32%;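 further: 0% = cells with DMSO and 100% = wells lacking cells with DMSO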
HTR5A inv count = HTR5A inverse agonism, opioid heterodimer counter-screen; shares compounds with OPRM1-OPRD1 inv; HTR5A-expressing cells, luminescence; inhibition, % at 9.3 µM; 580 tested, under 10 active; AID 504914; call rule not given here;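 further: 0% = cells with DMSO and 100% = no-cell wells with DMSO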
* = called active by the depositor; i = inactive; nt = no result given. Unless noted, no stated cut-off is given here; in the data, active means activation above about 18%; inactive means the rest.

SMILES	HTR5A ag ctr	OPRM1-OPRD1 inv	HTR5A inv ag	MOR-DOR ag	MOR-DOR ag conf	HTR5A ag ctr2	others
CC1(C)CC(n2[nH]c(=O)c3c2NC(=O)CSC3c2ccccc2)CCO1 (stereo not given)	2	31*	11	-7	nt	nt	MOR-DOR inv conf=-2;HTR5A inv count=-16
CC(C)(C)OC(=O)c1c(N)n(Cc2ccco2)c2nc3ccccc3nc12	1	40*	20	-7	nt	nt	MOR-DOR inv conf=96*;HTR5A inv count=17
C[C@]12CC[C@H]3C(CCC4(O)CC(O)CC[C@]34C=O)C1=CC[C@H]2c1ccc(=O)oc1 (stereo not given in full)	23*	-303	-82	67*	33*	23*
CC12CCC(O)CC1CCC1C2CCC2(C)C(C3=CC(=O)OC3)CCC12O (stereo not given)	33*	-405	-125	93*	10	5
Nc1cc(Cl)cc(Cl)c1	0	15	2	-3	nt	nt
CCOC(=O)C1(CCc2ccccc2)CCN(Cc2ccc(NC(C)=O)cc2)CC1	-1	i	2	293*	372*	0
Cc1cc(C(=O)OCC(=O)Nc2ccc(F)cc2F)c(C)n1C1CC1	2	3	-1	-1	nt	nt
CN1CCCC(C(=O)c2ccc(Cl)cc2)C1 (stereo not given)	-1	-108	2	21*	0	-3
COc1cc2c3cc1Oc1c(OC)c(OC)cc4c1[C@H](Cc1ccc(cc1)Oc1cc(ccc1O)C[C@H]3N(C)CC2)N(C)CC4	1	6	1	-1	nt	nt
COC(=O)C1=C(c2cccc(C#N)c2)C[C@@H]2CC[C@H]1N2C(=O)N1CCCC1	0	-6	18	1	nt	nt
CN=C1CN(O)C(c2ccccc2)c2cc(Cl)ccc2N1 (stereo not given)	-2	12	7	-2	nt	nt
COc1ccc(-c2nn(CCC#N)cc2C(=O)Nc2cccc([N+](=O)[O-])c2)cc1OC	-1	9	2	-2	nt	nt
COc1ccc2c3c1OC1[C@H](O)CCC4[C@@H](C2)N(C)CC[C@]314 (stereo not given in full)	4	-185	-9	46*	2	4
CC(C)OC(=O)c1c(N)n(Cc2ccco2)c2nc3ccccc3nc12	-5	21	11	-4	nt	nt
CCOC(=O)C1(c2ccccc2)CCN(CC(=O)Nc2cccc3ccccc23)CC1	1	-165	-17	24*	11	1
C=CC1CN2CCC1CC2c1[nH]c2ccccc2c1CCO (stereo not given)	3	2	-7	0	nt	nt
Cc1ccc(C[n+]2c(-c3ccc(C)cc3)cc(-c3ccc(C)cc3)cc2-c2ccc(C)cc2)cc1	23*	-374	-59	68*	11	11
Cc1ccc(-n2cc(CNC(C)Cc3cnccn3)c(-c3cccc(C)c3)n2)cc1 (stereo not given)	1	-220	-3	42*	16	10
CC1CCC/C=C/C2CC(O)CC2C(O)/C=C/C(=O)O1 (stereo not given)	0	38*	-29	-6	nt	nt	MOR-DOR inv conf=14;HTR5A inv count=-3
NCCCC(=O)OC1N=C(c2ccccc2Cl)c2cc(Br)ccc2NC1=O (stereo not given)	-1	6	4	-1	nt	nt
CN(C(=O)Oc1cccc2ccccc12)C1C=CCC1 (stereo not given)	3	-48	-12	11	nt	nt
CCOC(=O)c1c(NS(=O)(=O)c2ccccc2)n(CCCOC)c2nc3ccccc3nc12	-3	46*	-29	-10	nt	nt	MOR-DOR inv conf=-51;HTR5A inv count=-118
CC(=O)OC1CC(OC2C(O)CC(OC3C(O)CC(OC4CCC5(C)C(CCC6C5CCC5(C)C(C7=CC(=O)OC7)C(O)CC65O)C4)OC3C)OC2C)OC(C)C1OC1OC(CO)C(O)C(O)C1O (stereo not given)	19*	-369	-75	72*	38*	28*
ON1C2CCCCC2N(O)C1c1ccccc1F (stereo not given)	-3	54*	9	-9	nt	nt	MOR-DOR inv conf=-472;HTR5A inv count=-63

Screening data as filed in PubChem BioAssay.
